Source: PubChem BioAssay (The Scripps Research Institute Molecular Screening Center)
An excerpt weighted towards active compounds, which were near 5.7% of everything screened.
DAX1 inh-1 – inhibitors of human orphan nuclear receptor DAX1 (NR0B1) | HEK293 Gal4-DAX1 luciferase reporter, luminescence | inhibition, % at 6.75 µM | AID 504766 | hit rate 0.99% among 340,000;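 active = inhibition above the mean over all tested compounds plus 3 SD, cut at about 4.2% in these data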;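 also: 0% = DAX1-transfected cells with DMSO and 100% = empty-vector control cells with DMSO; inhibition shows as a rise in luminescence from relieved DAX1 repression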
Target sequence (P51843 207-470 limits assumed): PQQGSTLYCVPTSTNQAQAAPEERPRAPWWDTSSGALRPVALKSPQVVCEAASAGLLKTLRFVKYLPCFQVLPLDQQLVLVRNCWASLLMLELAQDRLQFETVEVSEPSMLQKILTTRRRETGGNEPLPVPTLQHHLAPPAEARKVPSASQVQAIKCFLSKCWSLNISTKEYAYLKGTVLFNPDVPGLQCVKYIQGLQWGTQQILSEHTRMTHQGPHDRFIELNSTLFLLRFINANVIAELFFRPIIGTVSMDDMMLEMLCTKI
ssDAF-12 act – activates DAF-12 receptor from parasite S. stercoralis. HEK293 ssDAF-12/GRIP1 lit1-tk-luc reporter, luminescence; % of 3 µM dafachronic acid response. activation, % at 6.8 µM. hit rate 1% among 370,000;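 active = activation above the mean over all tested compounds plus 3 SD, cut at about 0.9% in these data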;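 also: 0% = DMSO-only wells and 100% = 3 µM delta7-dafachronic acid wells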
hcDAF12 agonist – H. contortus DAF-12 activation, primary screen | hit rate 1.4% among 370,000 | HEK293 hcDAF-12 lit1-tk-luc reporter, luminescence; 0% DMSO, 100% Δ7-dafachronic acid | activation, % at 6.8 µM;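 active = activation above the mean of all tested compounds plus 3 SD, cut at about 5.5% in these data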;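 also: 100% = response to 3 µM Δ7-dafachronic acid high control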
AHR activator – human AHR activation; AHR-responsive luciferase reporter cells, luminescence; activation, % at 5 µM; hit rate 2.5% among 320,000; in the data active = activation above about 47%;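 also: 0% = vehicle wells and 100% = reference agonist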
hgDAF12 agonist – hgDAF-12 agonism, primary luciferase screen. activation, % at 6.8 µM. hit rate 1.8% among 370,000. HEK293 GAL4-hgDAF12 UAS-luciferase reporter, agonist luminescence; normalized to butyrate control. AID 687014;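 active = activation above a cutoff set at the mean of all screened compounds plus 3 SD, cut at about 10% in these data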;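 also: 0% = DMSO wells and 100% = sodium butyrate wells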
DAX1 inh-2 – DAX1 (NR0B1) inhibition, primary screen; HEK293T StAR-luciferase reporter, SF-1/DAX-1 repression relief; inhibition, % at 6.8 µM; hit rate 1.1% among 370,000;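 active = inhibition above the mean over all tested compounds plus 3 SD, cut at about 3.6% in these data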;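 also: 0% = DAX-1 cells with DMSO and 100% = cells lacking DAX-1 with DMSO; higher inhibition means more luminescence from relief of DAX-1 repression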
DAX1 conf – confirmation of human DAX1 (NR0B1) inhibitors; inhibition, % at 6.8 µM; hit rate 87% among 2,400; shares compounds with DAX1 inh-2; AID 652134; HEK293T StAR-promoter luciferase reporter, SF-1/DAX-1 repression;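 active = inhibition above the average of every tested compound plus 3 SD, cut at about 3.8% in these data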;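 also: 0% = DAX-1 cells with DMSO and 100% = no DAX-1 control cells with DMSO; active compounds raise luminescence by relieving repression of the StAR reporter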
Target sequence (P51843 whole entry, looked up): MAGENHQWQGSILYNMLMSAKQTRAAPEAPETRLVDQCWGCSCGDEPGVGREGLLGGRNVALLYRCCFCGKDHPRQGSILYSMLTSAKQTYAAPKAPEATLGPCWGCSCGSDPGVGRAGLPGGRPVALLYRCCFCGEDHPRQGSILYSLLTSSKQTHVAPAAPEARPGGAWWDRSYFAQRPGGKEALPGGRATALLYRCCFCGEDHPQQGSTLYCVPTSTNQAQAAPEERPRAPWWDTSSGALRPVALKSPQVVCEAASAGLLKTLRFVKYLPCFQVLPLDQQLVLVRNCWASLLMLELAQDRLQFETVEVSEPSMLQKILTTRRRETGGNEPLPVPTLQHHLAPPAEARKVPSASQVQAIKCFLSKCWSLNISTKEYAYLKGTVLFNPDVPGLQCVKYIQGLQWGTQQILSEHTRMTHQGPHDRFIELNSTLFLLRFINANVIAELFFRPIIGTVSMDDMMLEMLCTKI
SF1 mutant ctr – nonselective inhibitor or artifact in SF-1 mutant DAX1 counter-screen; HEK293 StAR-luciferase, SF-1 AF2 mutant, luminescence; inhibition, % at 6.8 µM; hit rate 78% among 2,400; shares compounds with DAX1 inh-2;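 active = inhibition above the mean of all tested compounds plus 3 SD, cut at about 3% in these data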;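 also: 0% = DAX-1 transfected cells with DMSO and 100% = cells without DAX-1 with DMSO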
LXRb hcDAF ctr – LXR-beta agonism as hcDAF-12 counter-screen; HEK293 Gal4-LXR tk-luc reporter, luminescence, 24 h; normalized: DMSO 0%, positive control 100%; activation, % at 6.8 µM; AID 743027; 3,400 tested, under 10 active; shares compounds with hcDAF12 agonist;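 active = mean percent activation of the reporter above a cutoff set as the average over tested compounds plus their standard deviation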
hcDAF12 ag – hcDAF-12 agonism, confirmation assay; activation, % at 6.8 µM; AID 743032; hit rate 61% among 3,400; shares compounds with hcDAF12 agonist; HEK293 hcDAF-12 lit1-tk-luc reporter, luminescence; % of Δ7-dafachronic acid response;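 active = mean activation across triplicate tests above the threshold derived from the earlier primary screen, cut at about 5.5% in these data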;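 also: 0% = DMSO only wells and 100% = 3 µM Δ7-dafachronic acid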
An asterisk follows results filed as active.

Results for Cc1ccc(/C=C/c2nc3ccccc3s2)s1 ?
DAX1 inh-1: 1; ssDAF-12 act: 0; hcDAF12 agonist: 9.4*; AHR activator: 12; hgDAF12 agonist: 2; DAX1 inh-2: 1; LXRb hcDAF ctr: 1; hcDAF12 ag: 19*

Results for CCOc1ccc(C(=O)NC(=S)Nc2ccccc2OC)cc1[N+](=O)[O-] ?
DAX1 inh-1: 0; ssDAF-12 act: -1; hcDAF12 agonist: -2; AHR activator: 24; hgDAF12 agonist: 1; DAX1 inh-2: 0

What do the screens show for `CC1CCN(S(=O)(=O)N2CCCC(C(=O)NCc3ccccc3Cl)C2)CC1` (configuration not stated)?
DAX1 inh-1: 0; ssDAF-12 act: 0; hcDAF12 agonist: -1; AHR activator: 1; hgDAF12 agonist: -4; DAX1 inh-2: -1

What do the screens show for `N/C(=N\OC(=O)COc1ccccc1Cl)c1ccccn1`?
DAX1 inh-1: 0; ssDAF-12 act: 1.1*; hcDAF12 agonist: 6.9*; AHR activator: 0; hgDAF12 agonist: 10; DAX1 inh-2: 5.9*; DAX1 conf: 12*; SF1 mutant ctr: 8.5*; LXRb hcDAF ctr: 1; hcDAF12 ag: 8.0*

What do the screens show for `Oc1ccc(-c2csc(Nc3ncccn3)n2)cc1O`?
DAX1 inh-1: 0; ssDAF-12 act: 0; hcDAF12 agonist: 5; hgDAF12 agonist: 10; DAX1 inh-2: 3

Results for COc1ccc(-c2cc(=O)c3c(O)c(OC)c(O)cc3o2)cc1 ?
DAX1 inh-1: -4; ssDAF-12 act: 1.3*; hcDAF12 agonist: 6.7*; AHR activator: -1; hgDAF12 agonist: 10; DAX1 inh-2: 5.1*; DAX1 conf: 16*; SF1 mutant ctr: 8.3*; LXRb hcDAF ctr: 1; hcDAF12 ag: 5

Results for Cc1cc(C)n2nc(N)c(N=Nc3ccc4c(c3)OCO4)c2n1 ?
DAX1 inh-1: -2; ssDAF-12 act: -1; hcDAF12 agonist: -4; AHR activator: 6; hgDAF12 agonist: -1; DAX1 inh-2: -1

What do the screens show for `CCn1c(SCc2ccccc2Cl)nc2ccccc21`?
DAX1 inh-1: 3; ssDAF-12 act: -1; hcDAF12 agonist: 2; AHR activator: -1; hgDAF12 agonist: 6; DAX1 inh-2: 1

How did O=C(CCN1C(=O)NC2(CCCC2)C1=O)Nc1ccc(-c2nc3ccccc3s2)cc1 do in these assays?
DAX1 inh-1: -1; ssDAF-12 act: 1.0*; hcDAF12 agonist: 7.7*; AHR activator: 23; hgDAF12 agonist: 13*; DAX1 inh-2: 5.8*; DAX1 conf: 13*; SF1 mutant ctr: 5.8*; LXRb hcDAF ctr: 1; hcDAF12 ag: 7.6*

What do the screens show for `Cc1ccc(S(=O)(=O)N(Cc2c(F)cccc2Cl)C(=O)N2CCN(C)CC2)cc1`?
DAX1 inh-1: 0; ssDAF-12 act: -1; hcDAF12 agonist: 0; AHR activator: 1; hgDAF12 agonist: 3; DAX1 inh-2: 1

How did Cc1cc(N/N=C/c2ccco2)c2ccccc2n1 do in these assays?
DAX1 inh-1: 0; ssDAF-12 act: -1; hcDAF12 agonist: -2; AHR activator: 3; hgDAF12 agonist: -1; DAX1 inh-2: 0

Results for O=C(Nc1ccccc1)Nc1cccc2nsnc12 ?
DAX1 inh-1: 2; ssDAF-12 act: 2.3*; hcDAF12 agonist: 8.9*; AHR activator: 23; hgDAF12 agonist: 9; DAX1 inh-2: 3; LXRb hcDAF ctr: 1; hcDAF12 ag: 12*

Results for CN1/C(=C\C(=O)c2cccs2)Sc2ccccc21 ?
DAX1 inh-1: 2; ssDAF-12 act: 2.9*; hcDAF12 agonist: 21*; AHR activator: 77*; hgDAF12 agonist: 17*; DAX1 inh-2: 4.6*; DAX1 conf: 10*; SF1 mutant ctr: 7.0*; LXRb hcDAF ctr: 2; hcDAF12 ag: 21*

Results for Nc1nn(-c2cccc(F)n2)cc1-c1ccc(Cl)cc1 ?
DAX1 inh-1: 0; ssDAF-12 act: 1.4*; hcDAF12 agonist: 11*; hgDAF12 agonist: 18*; DAX1 inh-2: 5.9*; DAX1 conf: 13*; SF1 mutant ctr: 5.3*; LXRb hcDAF ctr: 2; hcDAF12 ag: 9.8*

What do the screens show for `O=c1[nH]c(=O)n([C@H]2C[C@H](O)[C@@H](CO)O2)cc1Br`?
DAX1 inh-1: 1; ssDAF-12 act: -1; hcDAF12 agonist: 8.8*; AHR activator: -1; hgDAF12 agonist: 38*; DAX1 inh-2: 13*; DAX1 conf: 14*; SF1 mutant ctr: 5.5*; LXRb hcDAF ctr: 0; hcDAF12 ag: 12*

How did c1ccc(-c2cn3c(n2)-c2ccccc2C3)cc1 do in these assays?
DAX1 inh-1: -3; ssDAF-12 act: 3.8*; hcDAF12 agonist: 21*; AHR activator: 18; hgDAF12 agonist: 15*; DAX1 inh-2: 5.7*; DAX1 conf: 11*; SF1 mutant ctr: 5.8*; LXRb hcDAF ctr: 1; hcDAF12 ag: 22*

Results for COC(=O)c1ccc(CSc2nc3ccccc3o2)cc1 ?
DAX1 inh-1: -1; ssDAF-12 act: 1; hcDAF12 agonist: 2; AHR activator: 1; hgDAF12 agonist: 10; DAX1 inh-2: 2

What do the screens show for `N#C/C(=C\c1c[nH]c2ccccc12)c1nnc2n1CCCCC2`?
DAX1 inh-1: -2; ssDAF-12 act: -1; hcDAF12 agonist: -2; AHR activator: -12; hgDAF12 agonist: 1; DAX1 inh-2: 0

What do the screens show for `CCOC(=O)c1c(C)oc2c1c(CN1CCN(CCO)CC1)c(O)c1ccccc12`?
DAX1 inh-1: 1; ssDAF-12 act: 1.1*; hcDAF12 agonist: 7.1*; hgDAF12 agonist: 10; DAX1 inh-2: 4.8*; DAX1 conf: 4.2*; SF1 mutant ctr: 3.7*; LXRb hcDAF ctr: 0; hcDAF12 ag: 6.8*

How did COC(=O)c1ccc2nc(-c3ccc4c(c3)OCO4)cn2c1 do in these assays?
DAX1 inh-1: -3; ssDAF-12 act: 1.7*; hcDAF12 agonist: 7.1*; AHR activator: -1; hgDAF12 agonist: 17*; DAX1 inh-2: 10*; DAX1 conf: 8.9*; SF1 mutant ctr: 0; LXRb hcDAF ctr: 1; hcDAF12 ag: 6.4*
